In PubChem BioAssay one finds composite z-score and z-score data, which are given here for 12 molecules.

The test system of test [1] is Human papillomavirus type 1a protein E7 (residues 44-93). Nature of the test: small molecules binding HPV E7 44-93 – biochemical, small-molecule microarray, residues 44-93, 635 nm fluorescence, primary screen (AID 1108).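 Further: E7 fragment applied at 1 µg/mL in TBST for 1 h at 4 C; score combines spot fluorescence with its signal to noise ratio.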 Conditions: fluorescence 635 nm, higher = more signal.
Test [2] in a line: hepatitis C replication reporter changes, two-sided – Huh7 cells, luciferase reporter, HCV replication inhibitor project, primary screen (AID 1109).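 Further: huh7 hepatoma cells harbouring a luciferase neomycin HCV replicon reporter; luciferase luminescence as measure of HCV replicon replication; test concentration not given here.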 The following applies: Huh7 HCV replicon luciferase reporter, 48 h; higher = more signal. (In general: Reporter assays use an easily measured gene product as a stand-in for the process of interest.)
For test [3], the target named is Left-right determination factor 2 (Homo sapiens) (UniProt O00292). Description: small molecules binding LEFTY2 protein – biochemical, small-molecule microarray, 635 nm fluorescence scan, primary screen (AID 1110). Conditions: higher = more signal.
Sequence of Left-right determination factor 2 (Homo sapiens) (O00292 whole entry, looked up): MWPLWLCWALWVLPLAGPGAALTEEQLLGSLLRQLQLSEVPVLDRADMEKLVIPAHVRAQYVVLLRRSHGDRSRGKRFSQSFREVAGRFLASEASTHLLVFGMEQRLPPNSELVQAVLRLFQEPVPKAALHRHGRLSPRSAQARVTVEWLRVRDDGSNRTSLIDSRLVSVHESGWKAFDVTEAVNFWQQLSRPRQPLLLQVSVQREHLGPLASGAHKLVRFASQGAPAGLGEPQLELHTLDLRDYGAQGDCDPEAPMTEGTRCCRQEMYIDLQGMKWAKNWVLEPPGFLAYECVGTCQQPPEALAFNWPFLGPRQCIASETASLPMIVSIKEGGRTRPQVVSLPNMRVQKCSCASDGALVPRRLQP
Test [4] addresses Calmodulin-1 (Homo sapiens) (UniProt P0DP23). Nature of the test: small molecules binding calmodulin-1 with EGTA – biochemical, small-molecule microarray, Cy5-labelled CALM1, profiling panel (AID 1111).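 Further: labelled calmodulin applied in Tris saline Tween buffer holding calcium plus EGTA and DTT.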 Conditions: Cy5-CALM1 binding fluorescence, higher = more signal.
Test [5] has the same target. Description: small molecules binding Ca-loaded calmodulin-1 – biochemical, small-molecule microarray, Cy5-labelled CALM1, plus calcium, artefact control for SMM control-protein annotation, profiling panel (AID 1112).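 Further: score merges spot fluorescence with signal to noise from triplicate slides.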 Conditions: Cy5-CALM1 binding fluorescence, higher = more signal.
Test [6] in a line: probe aWnt5a binding to arrayed compounds – biochemical, biotinylated probe, 635/667 nm fluorescence, primary screen (AID 1113).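 Further: score merges 667 nm fluorescence intensity with signal-to-noise per printed feature.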 The following applies: small-molecule microarray, higher = more signal.
A short description of test [7]: probe aShh binding to arrayed compounds – biochemical, biotinylated probe, 635/667 nm fluorescence, primary screen (AID 1114).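 Further: probe is biotin-labelled aShh protein from a stem cell growth factor screen; measures binding of labelled protein to compounds printed on the slide; score merges feature fluorescence at 667 nm with signal-to-noise.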 Conditions: small-molecule microarray, higher = more signal.
A short description of test [8]: probe aNog binding to arrayed compounds – biochemical, biotinylated probe, 635/667 nm fluorescence, primary screen (AID 1115).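 Further: probe is biotinylated aNog protein used at 0.15 µg/mL for 1 h at 4 C; z-score combines 667 nm fluorescence of each spot with its signal to noise.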 Conditions: small-molecule microarray, higher = more signal.
For test [9], the target named is Torsin-1A-interacting protein 1 (Homo sapiens) (UniProt Q5JTV8). Nature of the test: compound microarray binding of lysate hLAP1 – cell lysate, small-molecule microarray, COS7 lysate, 635/667 nm fluorescence, primary screen (AID 1116). Conditions: 635 nm fluorescence, higher = more signal.
Sequence of Torsin-1A-interacting protein 1 (Homo sapiens) (Q5JTV8 whole entry, looked up): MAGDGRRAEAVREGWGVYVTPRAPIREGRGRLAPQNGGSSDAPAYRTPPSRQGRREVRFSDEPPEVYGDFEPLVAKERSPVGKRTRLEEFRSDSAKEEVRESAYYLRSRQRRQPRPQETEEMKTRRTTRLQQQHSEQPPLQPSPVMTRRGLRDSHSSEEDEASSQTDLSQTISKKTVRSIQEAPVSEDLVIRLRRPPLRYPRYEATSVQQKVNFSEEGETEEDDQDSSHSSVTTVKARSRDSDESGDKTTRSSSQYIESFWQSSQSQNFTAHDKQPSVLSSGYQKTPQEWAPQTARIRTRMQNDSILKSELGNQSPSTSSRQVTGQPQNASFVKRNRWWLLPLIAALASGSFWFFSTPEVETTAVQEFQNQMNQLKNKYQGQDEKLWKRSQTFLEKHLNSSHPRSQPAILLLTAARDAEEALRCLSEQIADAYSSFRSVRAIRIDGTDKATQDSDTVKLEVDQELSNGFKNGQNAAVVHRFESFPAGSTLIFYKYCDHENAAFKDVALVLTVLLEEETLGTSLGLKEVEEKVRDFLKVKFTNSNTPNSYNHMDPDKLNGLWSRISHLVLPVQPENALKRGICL
The target in test [10] is Alpha-bungarotoxin (Bungarus multicinctus) (UniProt P60615). Description: compounds binding labelled alpha-BTX control protein – biochemical, small-molecule microarray, Alexa647 label, 635/667 nm fluorescence, artefact control for SMM control protein annotation, profiling panel (AID 1117). The following applies: alpha-BTX-A647 binding fluorescence, higher = more signal.
Sequence of Alpha-bungarotoxin (Bungarus multicinctus) (P60615 whole entry, looked up): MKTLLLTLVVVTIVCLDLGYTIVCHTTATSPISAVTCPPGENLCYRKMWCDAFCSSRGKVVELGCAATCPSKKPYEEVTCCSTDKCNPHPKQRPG

In the case of `CCN(CC)c1ccc(N2CC=CC34O[C@@H]5/C=C\CCCOC(=O)C5[C@H]3C(=O)N(C(C)CO)[C@@H]4C2=O)cc1` (stereo not given in full), the composite z-score in test [1] was -0.0836; in test [3], -0.469; in test [4], -0.479; in test [5], -0.619; in [6], -0.0405; in test [7], 0.297. Moreover, the composite z-score in [8] was 0.0073; in test [9], -0.421; in [10], 1.04. This molecule yielded a z-score in [2] of -0.261.

Regarding `CCOC(=O)C[C@H]1[C@H](OC(=O)c2ccc(C(=O)c3ccccc3)cc2)[C@@H](NC(=O)C2CCCCC2)c2cc(OCCCO)ccc2N1C(=O)c1ccc2ccccc2n1`, the composite z-score in test [1] was 1.3; in [3] it was 0.752; in test [4] it was 0.711; in test [5], -0.102; in test [6], 0.0552; in test [7] it was -0.243. The results for the composite z-score in test [8], in test [9] and in test [10] were -0.244, 0.805 and 0.673, respectively. The z-score in test [2] is 0.0574.

`CC(C)[Si]1(C(C)C)OCc2cc(C3CC3)nc(-c3ccc(Oc4ccccc4)cc3)c21`: the composite z-score was -1.16 in [1]; -0.168 in test [3]; -0.289 in [4]; 0.631 in [5]; -0.18 in [6]; -0.117 in test [7]. Also, the composite z-score is -0.0208 in test [8], -0.414 in [9] and -0.336 in [10]. The z-score in test [2] was -2.24.

On to `C=CCN1C(=O)[C@]2(CCS(=O)(=O)c3ccccc3)N=C(c3ccc(OCCCO)cc3)O[C@@H]2c2ccccc21`, for which the composite z-score is 1.29 in test [1]; 0.59 in test [3]; 2.17 in test [4]; -0.493 in test [5]; -0.0268 in [6]; 0.365 in [7]. Further, the results for the composite z-score in test [8], in test [9] and in [10] were 0.033, 1.68 and 1.2, respectively. This molecule gave a z-score in test [2] of -2.68.

Consider `C=C(/C(=C/C[C@H](OC(=O)c1ccncc1)c1ccc(CO)o1)c1cnc2ccccc2c1)C(C)C`, for which the composite z-score was 1.38 in [1]; 0.957 in test [3]; 0.544 in test [4]; -0.0351 in test [5]; 0.0474 in [6]; -0.15 in [7]. Moreover, the composite z-score in [8] came to 0.181; in test [9], 0.854; in [10], 0.999. Besides, in [2], the z-score is -2.1.

With `C=CCC(OC(C)=O)[C@@H]1[C@@H](N(Cc2ccc(-c3cccc(C(F)(F)F)c3)o2)C(=O)c2ccc(-c3ccccc3)cc2)c2cc(OCCCO)ccc2N1C(=O)Cc1ccc2ccccc2c1` (stereo not given in full), the composite z-score in [1] is -0.267; in test [3] it was -0.458; in test [4] it was -0.248; in [5] it was 0.277; in [6], -0.0981; in test [7], 0.0204. Moreover, the composite z-score in test [8] is -0.144; in [9] it was -0.115; in test [10], -0.153. For the same molecule, the z-score in [2] is -1.09.

Consider `CC(C)C(CO)N1C(=O)[C@@H]2[C@H]3C(=O)OCC=C[C@H]3OC23C=CCN(c2ccc(Cl)cc2)C(=O)[C@@H]13` (stereo not given in full), for which the composite z-score in test [1] is -0.0683; in [3], -0.433; in [4], -0.871; in [5], -0.499; in test [6], -0.1; in test [7], 0.0278. Moreover, the composite z-score in test [8] is -0.196; in test [9] it was -0.344; in [10], -1.17. This molecule also showed a z-score in test [2] of -0.665.

As for `CC(C)c1ccc(NN2C(C(O)c3ccc(F)cc3)C=CC3C(=O)N(c4ccccc4)C(=O)C32)cc1` (stereo not given), the composite z-score in [1] was 1.44; in test [3], 0.397; in test [4] it was 1.24; in [5] it was -0.0298; in [6], 0.105; in test [7], 0.246. The composite z-score in test [8] came to 1.75; in [9], 0.305; in test [10], 1.39. For the same molecule, in test [2], the z-score was -0.619.

For `C#CCN([C@@H](Cc1ccccc1)C(=O)OC)[C@@H](/C=C/C1CC1)[C@H](O)Cc1ccccc1`, the composite z-score in [1] was -0.447; in test [3], 0.0156; in [4] it was -0.979; in test [5] it was -1.54; in test [6] it was -0.217; in [7], -0.0553. The composite z-score is -0.352 in test [8], 0.483 in [9] and 0.0673 in [10]. In test [2], this molecule had a z-score of -3.13.

As to `COCCOC(=O)N1C(=O)[C@@]2(c3cc(C#CC4(O)CCCCCC4)ccc31)[C@H](c1ccc(O)cc1)N1[C@H](c3ccccc3)[C@H](c3ccccc3)OC(=O)[C@H]1[C@@H]2C(=O)N1CCN(c2ncccn2)CC1`, the composite z-score in test [1] worked out at 1.35; in test [3], 0.45; in test [4], 1.83; in [5], 0.18; in [6], 0.0375; in test [7], 0.679. The composite z-score was -0.679 in [8], 1.21 in [9] and 0.383 in test [10]. In test [2], this molecule had a z-score of -1.58.

As for `Oc1ccc2cc[n+](Cc3cc4c(cc3Br)OCO4)cc2c1`, the composite z-score in [1] was -1.22; in test [3], -0.929; in test [4] it was -0.489; in test [5] it was 0.446; in test [6], -0.1; in test [7], -0.0769. Further, the results for the composite z-score in [8], in test [9] and in [10] were -0.0546, -0.346 and -0.791, respectively. For the same molecule, the z-score in test [2] stood at 1.65.

Regarding `CCCCN1CC=CC23O[C@@H]4/C=C\CCC(C)OC(=O)C4[C@H]2C(=O)N(CCCO)[C@@H]3C1=O` (stereo not given in full), the composite z-score is -0.169 in test [1]; -0.949 in test [3]; -0.0083 in test [4]; 0.458 in [5]; -0.252 in test [6]; 0.535 in test [7]. Besides, the figures for the composite z-score in test [8], in [9] and in test [10] were -0.362, -0.318 and -0.566, respectively. In addition, in test [2], the z-score is -0.398.
